In the library only some 7.9% were active in any assay of this set; here they are far more common.
HCMV antiviral: human cytomegalovirus inhibition | HFF cells, HCMV-luciferase reporter, 72 h; stronger effect = lower value | activity change, negative = inhibition, % at 57.5 µM | 4.5% of 410,000 active | AID 1259415; in the data active = activity change below about -60%; inconclusive = no clear call, values can overlap the other calls; inactive = above about -39%
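Human foreskin fibroblasts infected with luciferase-reporter HCMV at MOI 1 PFU/cell, compounds at two doses. Luciferase measured 72 h post infection; normalized to buffer-only basal and Salinomycin (10uM) controls.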
Lassa entry inh: inhibitors of Lassa virus binding or cell entry | Lassa virus pseudotype entry inhibition, cell reporter | Potency, µM (titrated, usually from 37.9 µM), for inactives: at the top dose activity change, negative = inhibition, actives largely listed as inhibitors | 1.2% of 300,000 active | AID 540256; calls by dose curve; tested in HEK293 cells; also: potency is read from the fitted curve at half-maximal effect; nearly all actives have a fitted effect of over 50% in size
FMDV inh: antivirals against foot and mouth disease virus | FMDV antiviral cell-based qHTS | Potency, µM (doses to about 57.9 µM), inactives show top-dose activity change, negative = inhibition, hits mostly inhibitors | 1.2% of 410,000 active | AID 1159524; calls by dose curve; tested in HEK293T cells; also: read-out not given here; potency is read from the fitted curve at half-maximal effect; nearly all actives have a fitted effect of over 45% in size
MARV entry inh: blocks Marburg virus binding to or entry into cells | Marburg virus pseudotyped entry inhibition, cell reporter | Potency, µM (doses to about 37.8 µM), for inactives: at the top dose activity change, negative = inhibition, actives largely listed as inhibitors | 1.8% of 300,000 active; calls by dose curve; tested in HEK293 cells; also: potency is read from the fitted curve at half-maximal effect
HCV inh: blocks hepatitis C virus. Huh7.5.1 HCVcc-Cre infection, luciferase reporter, 44 h. Potency, µM (top dose mostly 41.8 µM), for the others: top-dose activity change, negative = inhibition, hits mostly inhibitors. 3.4% of 340,000 active; active = well fitted inhibition curve with a large enough effect; inconclusive = small, poorly fitted or top-dose-only effect, or another doubt; inactive = no such curve, though single readings can be large or run the other way; also: potency is read from the fitted curve at half-maximal effect
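Cells seeded at 1,000/well and cultured 4 h, then compounds added followed by HCVcc-Cre virus (~0.5 moi). After 44 h further culture, luciferase substrate was added, plates held 15 min at room temperature, and luminescence read for 15 sec.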
Starred values were filed as active, the others as inactive; ? = inconclusive; nt = no result given; [ ] = remark or other dose. % is scaled to controls: 0 for no effect and ±100 for the full control effect.

SMILES	HCMV antiviral	Lassa entry inh	FMDV inh	MARV entry inh	HCV inh
CCOC(=O)c1c(NC(=O)c2ccc(S(=O)(=O)N(C)CC3CCCO3)cc2)sc2c1CCN(C)C2 (stereo not given)	25	nt	-14%	nt	13µM*
COc1ccc2nc(C)cc(SCC(=O)N/N=C/c3ccccc3)c2c1	-60*	?	?	-10%	-2%
COc1ccc(/C=C(\C#N)c2nc3ccc(C)cc3[nH]2)cc1Oc1ccc(C(F)(F)F)cc1[N+](=O)[O-]	-68*	19%	0%	-28%	?
CCCOc1ccc(/C=C2\SC(N)=NC2=O)cc1OC	185	nt	21%	nt	-8%
CC12CCC(=O)C=C1CCC1C2C(O)CC2(C)C(c3csc(N)n3)CCC12 (stereo not given)	-22	-16%[46.1 µM]	?	8.9µM*	?
COc1cc(CNC2CCCC2)cc(Cl)c1OCc1ccccc1Cl	?	?	?	10µM*	?
Cc1ccc(C(=O)CSc2nc3ccccc3o2)cc1	-61*	35%	nt	14%	-26%
O=C(/C(=N\Nc1ccc([N+](=O)[O-])cc1)Sc1nnnn1-c1ccccc1)c1ccccc1	-18	12%	?	0.89µM*	41%
COCCCNC(=O)CCCCn1c(=O)c2ccccc2n(CC(=O)Nc2ccc(C)cc2C)c1=O	-5	-12%[46.1 µM]	-1%	?	nt
CC(=O)c1ccc(N2CCN(c3ccccc3O)CC2)c([N+](=O)[O-])c1	-6	11%	?	?	-23%
Cc1cc(C(=O)CSc2nc(N)cc(N)n2)c(C)n1CC1CCCO1 (stereo not given)	-25	9%[46.1 µM]	-1%	4%[46.1 µM]	-24%
O=C(COC(=O)CCN1C(=O)/C(=C\C=C\c2ccccc2)SC1=S)Nc1cc(F)ccc1F	-62*	?	?	?	4%
O=C(NCCS(=O)(=O)N1CCN(c2ccccc2F)CC1)c1ccccc1C(F)(F)F	45	6%[46.1 µM]	-11%	nt	nt
CS(=O)(=O)N1CCN(c2ccccc2NC(=O)c2cc(Br)ccc2Cl)CC1	-11	1%[46.1 µM]	-19%	-12%[46.1 µM]	-24%
Cc1ccccc1CN1CCN2C(C(=O)NCC3CCOCC3)=COC2=NC1=O	0	nt	nt	nt	nt
Cc1ccc(NS(=O)(=O)c2cc(-c3n[nH]c(=O)c4ccccc34)ccc2C)cc1	?	?	-65%	5µM*	?
O=C(NC1CC1)c1cccc(S(=O)(=O)N2CCOCC2)c1	0	nt	0%	nt	20%
COc1ccccc1CNc1nc2ccc(C)cc2n2nnnc12	?	18%[46.1 µM]	-7%	nt	nt
Cc1nc2ccccc2nc1CN1CCOc2ccc(CN3CCc4sccc4C3)cc2C1	nt	nt	-8%	nt	nt
COc1ccc(-n2ncc3c(NCC(C)C)ncnc32)cc1	120	?	-30%	?	14µM*
CCn1c(C(=O)N2CCCC(C(=O)NCCCc3ccccc3)C2)cc2sccc21 (stereo not given)	-70*	-18%	nt	?	?
COC(=O)c1scc(-c2ccc(C)cc2)c1S(=O)(=O)Nc1cccc(C(F)(F)F)c1	0	-12%[46.1 µM]	-6%	nt	nt
CN(C)CCCNC(=O)c1ccc(-c2cc(O)c3ncccc3c2)cc1	-39	nt	6%	nt	nt
CC(C)N(C(=O)c1ccc2nc(-c3ccccc3)c(-c3ccccc3)nc2c1)C(C)C	2	?	-36%	-10%	?
CCCCC(=O)Nc1ccc(C(=O)OCc2cc(=O)n3nc(C4CC4)sc3n2)cc1	-8	7%[46.1 µM]	-27%	nt	nt
SMILES	HCMV antiviral	Lassa entry inh	FMDV inh	MARV entry inh	HCV inh
CCCCOc1ccc(CCN)cc1Cl	-60*	6%	31%	?	?
Cc1ccc[n+](C2=C([O-])c3ccccc3C(=O)C2=O)c1	27	nt	nt	nt	nt
COCC1CCN(C(=O)c2cc(COc3ccc4ncccc4c3)on2)CC1	-75*	?	?	-19%[46.1 µM]	1.1µM*
COc1ccc(-n2nc(C(=O)NCC(=O)Nc3cc(OC)ccc3OC)c3ccccc3c2=O)cc1	-15	nt	?	?	?
COc1ccc2c3c(cccc13)C(=O)CC2	-71*	15%	-11%	-1%	-9%
O=C(Nc1ccc(-c2nnn(CC(=O)N3CCN(C(=O)c4ccco4)CC3)n2)cc1)c1ccc(F)cc1	-14	nt	-16%	nt	10µM*
COc1ccc(N(C)S(=O)(=O)c2cccc(C(=O)Nc3ccc(-n4cnnn4)cc3)c2)cc1	?	-17%	40µM*	?	?
O=S(=O)(c1cc(C(F)(F)F)ccc1Cl)N1CCCCCC1	-29	-7%	nt	-5%	6%
Cn1nc(C(F)(F)F)c(-c2cccc(C(F)(F)F)c2)c1NC(=O)c1ccco1	-71*	nt	-22%	nt	-6%
COc1ccc(OCC(=O)Nc2ccc(N3CCOCC3)c(Cl)c2)cc1	-18	-9%	?	-2%	10µM*
COc1ccccc1C(=O)NCCSc1c(C)[nH]c2ccccc12	-39	-9%[46.1 µM]	?	-30%[46.1 µM]	nt
COc1ccc(OC)c(-n2nnnc2SCC(=O)Nc2ccc(C(=O)N3CCCCC3)cc2)c1	-64*	-17%	nt	-23%	-24%
COc1ccc2c(c1)c(C(C)=O)c(C)n2-c1ccc(C(C)=O)cc1	-74*	10%[46.1 µM]	-24%	0%[46.1 µM]	8%
CC(=O)c1cccc(NC(=O)c2nc(-c3ccccc3)n(-c3cccc(Cl)c3)n2)c1	13	-5%[46.1 µM]	-28%	?	nt
COc1ccc(CCNC(=O)c2oc(=O)c3ccccc3c2-c2ccccc2)cc1OC	33	0%[46.1 µM]	?	nt	nt
Cc1ccc(-c2noc(CCC(=O)NCC3CCN(Cc4cccc(C)c4)CC3)n2)cc1	?	-13%	?	?	1.1µM*
COc1ccc(CNC(=O)c2cc3c(C)nc4ccccc4c3o2)c(OC)c1	nt	nt	?	nt	3.2µM*
C=CCC[C@@H](Cc1ccc(F)cc1)C(=O)OC[C@H](Cc1c[nH]c2ccccc12)NC(=O)[C@@H](CC=C)CC(=O)N[C@H](CO)Cc1ccccc1	4	nt	0%	nt	3%
CC(CC1=C2C=CC=CC2N=C1)NC(N)=O (stereo not given)	nt	nt	nt	5%[46.1 µM]	nt
Cc1cnc(-n2ncc(C(=O)N(CCO)C(C)C)c2-c2cccs2)nc1-c1ccc(F)cc1	nt	nt	22%	nt	nt
CCCCNC(=O)c1cc(-c2ccc(OC)cc2)on1	105	-9%	61%	?	-1%
COC(=O)C12OCC34C(CC5C(C)=C(O)C(=O)CC5(C)C3C(O)C1O)OC(=O)C(OC(=O)/C=C(\C)C(C)C)C24 (stereo not given)	-98*	?	-31%	?	?
CC(C)(C)C(=O)NC(=S)NNC(=O)c1ccncc1	29	-19%[46.1 µM]	-18%	?	-8%
O=C1CC[C@@H](CN(Cc2cccnc2)C2CCN(c3ccc(NC(=O)c4cnccn4)cc3)CC2)N1	nt	nt	25%	nt	nt
O=C(/C=C/Nc1ccccc1)C(F)(F)F	-80*	5%	-15%	?	7%
CSCC[C@H](NC(=O)OC(C)(C)C)C(=O)N/N=C/c1ccc2nccnc2c1	-23	-12%	-11%	3.2µM*	8%
NCCOc1ccccc1-c1ccccc1	24	-20%	-6%	-13%	4%
Cc1ccc(C(=O)NC2CCN(CC(=O)Nc3cccc([N+](=O)[O-])c3)CC2)cc1	11	-10%	-8%	0.79µM*	?

From PubChem BioAssay
